Measured values from PubChem BioAssay.

assay: blockers of RIG-like receptor reporter activation – cell-based, Sendai virus stimulus, luciferase, 10K MLSCN set, TLR/RLR signaling modifier project, primary screen (AID 602276); details: HEK293 RL24 IRF3 luciferase reporter, at 10 µM, hits give high values;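 active = inhibition at or above 50% at 10 µM; inactive = inhibition below 50%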;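 also: firefly luciferase from ISG56 promoter only with Renilla not read in this screen; 0% = Sendai virus plus DMSO and 100% = medium plus DMSO without virus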

inhibition, inactive:
Cc1[nH]c(C(=O)N2CCCCC2)c(C)c1C(=O)NC1CCCCC1 5.02%, COc1ccc(OC)c(CNC(=O)COc2cc(=O)n(C)c3ccccc23)c1 6.07%, CCc1nnc(NC(=O)C2CC(=O)N(Cc3ccco3)C2)s1 (stereo unspecified) 13.8%, Oc1cccc(C=NCc2ccccc2)c1O 10.5%, COc1ccc(-c2noc(CCCC(=O)O)n2)cc1 35%, CC(C)c1nnc(NC(=O)c2cnccn2)s1 -7.98%, Cc1cc(=O)n2nc(N3CCCC(C(=O)N4CCN(C)CC4)C3)sc2n1 (stereo unspecified) -7.33%, O=S(=O)(Cc1ccccc1)N1CCCCCC1 -4.29%, Cc1[nH]nc2c1C1(C(=O)N(Cc3ccc(Cl)cc3)c3ccccc31)C(C#N)=C(N)O2 (stereo unspecified) 12.5%, C=CCn1c(COc2ccccc2)nnc1SCC(=O)C(C)(C)C 3.19%, Nn1c(SCC(=O)Nc2ccc(F)cc2)nnc1-c1cccnc1 12.6%, Cc1ccc(S(=O)(=O)N2CCOCC2)cc1C(=O)Nc1nc(-c2cccnc2)cs1 7.72%, C=CCN(C(=O)CNS(=O)(=O)c1ccccc1)C(C(=O)NCCOC)c1ccncc1 (stereo unspecified) 11%, O=C(CCn1c(=S)[nH]c2cc3c(cc2c1=O)OCO3)N1CCN(C2CCCCC2)CC1 3.29%, CC(C)OC(=O)CN1C(=O)C(C)(C)Oc2ccc(C(=O)NC3CC3)cc21 14.5%, C/C(N)=C(/C#N)C(=O)COC(=O)c1cc(C)n(-c2ccc(F)cc2)c1C 15.2%
